Several values for one entry are separate records, joined by “and”; a condition that tells them apart may be missing. Equal values may be shown once. Some structures have more than one record in an assay (separate samples or runs), and their calls can disagree. Activity calls are given as the source filed them.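 The calls were made as follows, unless noted: active = inhibition at or above 50% relative to wild type and mutant plate controls; inactive = inhibition below 50%.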
Experiments:
[1] = inhibitors of TNFa-induced NFkB p65 translocation, primary screen, imaging, HUVEC, MLSMR starter and 10KST1 sets (AID 438;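 active = inhibition above 20% together with a positive visual image hit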;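 also: compound added about 3h40 before a 20 min TNFalpha stimulation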;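 as to inhibition: signal is the nuclear over cytoplasmic p65 intensity ratio per well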); conditions: HUVEC TNFa-induced p65 nuclear translocation; cell count: measured here: nuclei count (cytotoxicity indicator), at 2.08 µM; inhibition: at 2 µM, stronger effect = higher value, 0% TNFa-plus-vehicle, 100% no-TNFa wells
[2] = reduction of polyQ htt aggregates in cells – imaging, exon1htt(103Q)mCFP cells, high-content imaging, primary screen (AID 483;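 active = visual image review flags a hit and inhibition of aggregation exceeds 20%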;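 also: compound exposure lasted 3 days before fixation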;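 as to nuclei count: percent of the per-plate median nuclei count of sample wells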); conditions: exon1htt(103Q)mCFP cell line, aggregate imaging, at 2 µM; inhibition of aggregation: stronger effect = higher value; nuclei count: measured here: cell count, toxicity
[3] = endothelial E-selectin expression blockers – imaging, HUVEC, immunofluorescence, MLSMR starter and 10KST1 sets, primary screen (AID 487;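 active = visually confirmed hit in the image check and inhibition above 20%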;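 as to inhibition: signal is fraction of cell area covered by stained E-selectin grains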;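 as to nuclei count: 100% = median nuclei count of all wells on the same plate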); conditions: HUVEC TNFalpha-induced E-selectin immunofluorescence imaging, at 2 µM; inhibition: stronger effect = higher value; nuclei count: measured here: cell number, toxicity
[4] = Primary imaging screen for DUSP6 inhibitors that restore phospho-Erk in transfected HeLa cells, chemical complementation (AID 609;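 active = compounds giving at least 50% inhibition in the cell-based MKP-3 phosphatase rescue imaging test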;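 as to inhibition: phospho-Erk level distribution per well compared with pooled transfected vehicle control wells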); conditions: HeLa MKP-3 transfected, phospho-Erk imaging KS statistic, at 10 µM, cells stimulated with TPA for 15 min
[5] = target: Dual specificity protein phosphatase 6 (Homo sapiens) (UniProt Q16828); experiment: as above; conditions: HeLa MKP-3 transfected, phospho-Erk imaging KS statistic; at 10 µM; stronger effect = higher value; cells stimulated with TPA for 15 min
[6] = target: Voltage-gated potassium channel subunit beta-2 (Rattus norvegicus) (UniProt P62483); experiment: inhibitors of rat Kvbeta2 reductase activity – biochemical, NADPH fluorescence, primary screen (AID 622;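 active = fluorescence slope higher than the sample average by over 3 SD, cut at about -0.22 in these data, passing the limit was not always enough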;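 also: slope of raw intensity against log time taken from 70 to 1610 s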); conditions: recombinant KvBeta, 4-cyanobenzaldehyde reduction, at 10 µM, stronger effect = higher value
[7] = target: Voltage-gated potassium channel subunit beta-2 (Rattus norvegicus) (UniProt P62483); experiment: enhancers of rat Kvbeta2 NADPH turnover – biochemical, NADPH fluorescence, primary screen (AID 623;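 active = NADPH fluorescence slope more negative than the mean of all samples by about 3 SD, 99.7% confidence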;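 also: fluorescence intensity change per second fitted from 20 to 320 s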); conditions: Recombinant KvBeta, NADPH fluorescence decrease slope, 10 min; at 10 µM; stronger effect = lower value
[8] = target: Alpha-2C adrenergic receptor (Homo sapiens) (UniProt P18825); experiment: compounds altering alpha2C-coupled GIRK flux – cell-based, HEK293 alpha2C/GIRK1/2, thallium flux, primary screen (AID 624;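 active = fluorescence slope after compound addition differing from the mean of all screened samples at 99.7% confidence, in either direction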;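 also: slope of fluorescence ratio to pre-addition baseline per second over 15 to 24 s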); conditions: thallium flux BTC fluorescence, at 10 µM, actives lie on both sides
[9] = inhibitors of larval lipid processing in zebrafish, primary screen, whole organism, PED6 fluorescence, gall bladder and intestine (AID 686;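 active = a full or partial loss of lipid-probe fluorescence in the fish gall bladder, intestine or both, judged by eye; inactive = no fluorescence loss, or compound toxic to the fish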;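 also: larvae 5 to 7 days old with five fish per well; signal comes from phospholipase A2 cleavage of quenched PED6 carried via bile; overnight exposure to compound and PED6 before scoring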); conditions: Zebrafish larvae PED6 lipid processing, fluorescence scoring; screened at 20 µM (by protocol)
[10] = loss of swimming-algae plug formation – whole organism, Chlamydomonas reinhardtii, WT vs cilia-less mutant, absorbance, 96-well, primary screen (AID 463189); conditions: Chlamydomonas reinhardtii gravitaxis, OD600 absorbance, 2 days; at 10 µM; stronger effect = higher value;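 also: 0% = wild type cc124 cells in DMSO and 100% = ciliumless bld1 mutant cells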
[11] = blockers of RIG-like receptor reporter activation – cell-based, Sendai virus stimulus, luciferase, 10K MLSCN set, TLR/RLR signaling modifier project, primary screen (AID 602276;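 active = inhibition at or above 50% at 10 µM; inactive = inhibition below 50%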;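 also: firefly luciferase from ISG56 promoter only with Renilla not read in this screen; 0% = Sendai virus plus DMSO and 100% = medium plus DMSO without virus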); conditions: HEK293 RL24 IRF3 luciferase reporter, at 10 µM, stronger effect = higher value
[12] = TLR3 IRF3 reporter activation blockers – cell-based, poly I:C stimulus, luciferase, 10K MLSCN set, primary screen (AID 602277;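 active = inhibition of the reporter signal at or above 50%; inactive = inhibition below 50%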); conditions: HEK293-TLR3 RL24 IRF3 luciferase reporter, at 10 µM, stronger effect = higher value
[13] = measured here: cell density z-score
[14] = measured here: nuclear c-Myc green intensity z-score
[15] = measured here: nuclear pErk red intensity z-score, stronger effect = higher value

Sequence of Dual specificity protein phosphatase 6 (Homo sapiens) (Q16828 whole entry, looked up): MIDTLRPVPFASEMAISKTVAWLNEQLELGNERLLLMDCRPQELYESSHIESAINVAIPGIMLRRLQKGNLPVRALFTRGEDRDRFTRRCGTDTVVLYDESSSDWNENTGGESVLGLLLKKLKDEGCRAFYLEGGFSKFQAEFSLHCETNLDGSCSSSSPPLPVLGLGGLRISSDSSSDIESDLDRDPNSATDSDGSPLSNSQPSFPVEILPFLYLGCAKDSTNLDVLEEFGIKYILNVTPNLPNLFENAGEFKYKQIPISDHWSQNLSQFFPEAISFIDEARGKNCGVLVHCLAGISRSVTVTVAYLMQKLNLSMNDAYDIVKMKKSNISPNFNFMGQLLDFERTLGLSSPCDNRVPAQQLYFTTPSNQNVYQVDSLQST
Sequence of Voltage-gated potassium channel subunit beta-2 (Rattus norvegicus) (P62483 whole entry, looked up): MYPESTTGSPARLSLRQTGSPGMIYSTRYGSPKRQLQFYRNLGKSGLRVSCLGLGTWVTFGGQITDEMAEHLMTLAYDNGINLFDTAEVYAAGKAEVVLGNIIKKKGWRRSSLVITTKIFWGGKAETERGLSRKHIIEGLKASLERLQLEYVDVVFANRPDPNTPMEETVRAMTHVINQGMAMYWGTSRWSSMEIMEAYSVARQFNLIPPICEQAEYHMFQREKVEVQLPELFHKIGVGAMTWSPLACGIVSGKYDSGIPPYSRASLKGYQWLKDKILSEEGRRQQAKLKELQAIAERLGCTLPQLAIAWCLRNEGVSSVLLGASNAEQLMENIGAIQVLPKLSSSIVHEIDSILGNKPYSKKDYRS
Sequence of Alpha-2C adrenergic receptor (Homo sapiens) (P18825 whole entry, looked up): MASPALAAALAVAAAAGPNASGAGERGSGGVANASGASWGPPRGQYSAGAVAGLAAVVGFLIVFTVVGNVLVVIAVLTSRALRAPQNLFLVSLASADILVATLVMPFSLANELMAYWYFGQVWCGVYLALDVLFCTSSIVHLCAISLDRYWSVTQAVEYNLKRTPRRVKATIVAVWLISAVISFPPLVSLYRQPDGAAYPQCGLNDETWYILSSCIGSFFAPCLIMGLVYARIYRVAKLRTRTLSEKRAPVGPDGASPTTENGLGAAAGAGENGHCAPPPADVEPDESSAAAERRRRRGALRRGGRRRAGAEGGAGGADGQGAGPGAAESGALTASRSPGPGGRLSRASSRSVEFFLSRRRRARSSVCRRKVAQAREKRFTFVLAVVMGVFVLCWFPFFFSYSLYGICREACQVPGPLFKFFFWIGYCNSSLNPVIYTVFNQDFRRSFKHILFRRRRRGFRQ

Row | SMILES | cell count [1] | inhibition [1] | inhibition of aggregation [2] | nuclei count [2] [%] | inhibition [3] | nuclei count [3] [%] | z-score [4, 13] | z-score [4, 14] | z-score [4, 15] | inhibition [5] | fluorescence slope [6] | NADPH fluorescence slope [7] | slope [8] | outcome [9] | inhibition [10] | inhibition [11] | inhibition [12]
1 | CN(CCO)CC(O)Cn1cnc2c1c(=O)n(C)c(=O)n2C (stereo not given) (tested in a mixture with another compound) | 638 | -0.3% (inactive) | 1.1% (inactive) | 103 | 6.8% (inactive) | 125 | 0.569 | 0.0927 | 0.334 | 10.2% (inactive) | -0.511 (inactive) | -6e-05 (inactive) | 0.00421 (inactive) | inactive | -10.3% (inactive) | 3.79% (inactive) | 33.4% (inactive)
2 | CCCc1c(OCCCCc2nn[nH]n2)ccc(C(C)=O)c1O | 599 | -11.6% (inactive) | -9.3% (inactive) | 95.3 | -37.8% (inactive) | 129 | 0.961 | 0.408 | -0.601 | 9.37% (inactive) | -0.458 (inactive) | -4e-05 (inactive) | 0.00468 (inactive) | inactive | -12.8% (inactive) | 15.4% (inactive) | 34.3% (inactive)
3 | CCc1cc2c(=O)c(-c3cscn3)coc2cc1O | 406 | -6.1% (inactive) | -9.9% (inactive) | 59.7 | -99% (inactive) | 103 | -2.75 | 2.51 | -1.53 | 1.98% (inactive) | -0.528 (inactive) | 4e-05 (inactive) | 0.00552 (inactive) | inactive | -8.67% (inactive) | 20.6% (inactive) | 26.3% (inactive)
4 | CC(=O)OCC(=O)[C@@]12OC(C)(C)O[C@@H]1C[C@H]1[C@@H]3C[C@H](F)C4=CC(=O)C=C[C@]4(C)[C@@]3(F)[C@@H](O)C[C@@]12C | 518 | -0.9% (inactive) | 2% (inactive) | 53.2 | -73.2% (inactive) | 104 | -0.49 | -0.238 | -0.0296 | -2.46% (inactive) | -0.449 (inactive) | -7.8e-05 (inactive) | 0.00478 (inactive) | inactive | -12.6% (inactive) | 5.9% (inactive) | 40.3% (inactive)
5 | c1cncc(-c2nnc3sc(-c4ccco4)nn23)c1 | 535 | 0.4% (inactive) | 3.4% (inactive) | 94.2 | -81.8% (inactive) | 105 | 0.315 | -1.33 | 1.09 | -2.47% (inactive) | -0.476 (inactive) | -8.1e-06 (inactive) | 0.00677 (inactive) | inactive | 1.41% (inactive) | 13.2% (inactive) | -2.28% (inactive)
6 | Cc1ccc(Cl)c(Nc2ccccc2C(=O)O)c1Cl | 583 | 1.3% (inactive) | 12.3% (inactive) | 91.1 | -70.5% (inactive) | 95.9 | -0.43 | -0.511 | -0.695 | -8.38% (inactive) | -0.487 (inactive) | -4.2e-05 (inactive) | 0.00556 (inactive) | inactive | 20.2% (inactive) and 61% (active) | 16.4% (inactive) | 40.3% (inactive)
7 | Cn1c(=O)c2[nH]cnc2n(C)c1=O | 656 | -1.4% (inactive) | 12.3% (inactive) | 83.7 | -74.2% (inactive) | 142 | -0.0459 | 0.0873 | -0.896 | 19% (inactive) | -0.453 (inactive) | -2.6e-05 (inactive) | 0.00501 (inactive) | inactive | -1.38% (inactive) and -11.3% (inactive) | 6.67% (inactive) | 32.1% (inactive)
8 | CNCCC=C1c2ccccc2CCc2ccccc21 | 525 | 0.8% (inactive) | 8% (inactive) | 77 | -20.7% (inactive) | 117 | -0.881 | -0.123 | 2.59 | -10.4% (inactive) | -0.521 (inactive) | -4.9e-05 (inactive) | 0.00426 (inactive) | inactive | 34% (inactive) and 30.7% (inactive) | 29.4% (inactive) | 43.5% (inactive)
9 | C=CCn1c(N)c(C(=O)OC(C)(C)C)c2nc3ccccc3nc21 | 370 | -11.7% (inactive) | -9.4% (inactive) | 100 | -104% (inactive) | 124 | 1.71 | -2 | -1.69 | -2.59% (inactive) | -0.257 (inactive) | 0.000211 (inactive) | 0.00615 (inactive) | inactive | 12.3% (inactive) | 12.2% (inactive) | -1.21% (inactive)
10 | COC(=O)CN(c1nc(C)c(Cl)c(OC)n1)S(=O)(=O)c1ccc(C)cc1 | 706 | -4.1% (inactive) | 2.4% (inactive) | 98.1 | -48.3% (inactive) | 148 | -0.882 | 0.458 | 1.21 | -11% (inactive) | -0.373 (inactive) | -4.1e-05 (inactive) | 0.00465 (inactive) | inactive | 5.7% (inactive) | 13.8% (inactive) | 18.7% (inactive)
11 | CC(C)OC(=O)C(CC(=O)O)NCc1ccccc1 (stereo not given) | 518 | -2% (inactive) | 15% (inactive) | 65.3 | -117% (inactive) | 118 | 0.414 | 0.989 | 0.212 | 1.75% (inactive) | -0.296 (inactive) | 2.8e-05 (inactive) | 0.00502 (inactive) | inactive | -6.73% (inactive) | 14.9% (inactive) | 20.3% (inactive)
12 | Nc1nc(F)nc2c1ncn2[C@@H]1O[C@H](CO)[C@@H](O)[C@@H]1O | 526 | -6.8% (inactive) | -1.5% (inactive) | 103 | 5.4% (inactive) | 106 | -1.32 | 0.314 | 0.132 | -2.46% (inactive) | -0.491 (inactive) | -3.9e-05 (inactive) | 0.00434 (inactive) | inactive | -8.17% (inactive) | 2.74% (inactive) | 23.7% (inactive)
13 | CCOC(=O)N1CCN(c2ncnc3c2[nH]c2ccc(OC)cc23)CC1 | 520 | -6% (inactive) | 2.6% (inactive) | 109 | 6.4% (inactive) | 100 | 1.15 | -0.635 | 1.15 | 0.671% (inactive) | -0.222 (inactive) | -4.8e-05 (inactive) | 0.00434 (inactive) | inactive | 8.03% (inactive) | -1.93% (inactive) | -5.19% (inactive)
14 | O=C(O)CCN(CCC(=O)O)c1nnc(SCc2ccccc2)s1 | 428 | 4% (inactive) | -9.5% (inactive) | 108 | -187% (inactive) | 136 | 0.906 | -0.398 | -0.408 | -3.98% (inactive) | -0.393 (inactive) | -6e-05 (inactive) | 0.0059 (inactive) | inactive | -1.99% (inactive) | 18.7% (inactive) | 25.8% (inactive)
15 | NC(CO)C(=O)NNCc1ccc(O)c(O)c1O (stereo not given) | 571 | -9.9% (inactive) | -16.9% (inactive) | 117 | -52.2% (inactive) | 124 | 0.364 | 0.175 | -0.65 | 3.45% (inactive) | -0.466 (inactive) | -6.2e-05 (inactive) | 0.00539 (inactive) | inactive | -0.599% (inactive) and -9.6% (inactive) | 8.18% (inactive) | 29.4% (inactive)
16 | OCCN1CCN(CCCN2c3ccccc3Sc3ccc(C(F)(F)F)cc32)CC1 | 606 | 2% (inactive) | 4.9% (inactive) | 91.7 | -56.8% (inactive) | 127 | 0.204 | 0.276 | 0.714 | -10.4% (inactive) | -0.544 (inactive) | -5.6e-05 (inactive) | 0.00393 (inactive) | active; no signal in intestine only | -10.6% (inactive) and 145% (active) | 12.2% (inactive) | 58.3% (active)
17 | COc1ccc(/C=C(/C#N)c2cccnc2)cc1OC | 515 | 4.6% (inactive) | 17.7% (inactive) | 82.3 | -17.2% (inactive) | 112 | 0.571 | -1.05 | -1.32 | 1.48% (inactive) | -0.499 (inactive) | -4.4e-05 (inactive) | 0.00455 (inactive) | inactive | -22% (inactive) | 6.71% (inactive) | -45.5% (inactive)
18 | Cc1cccc(N2C(=O)CC(N3CCN(Cc4ccc(Cl)cc4)CC3)C2=O)c1 (stereo not given) | 544 | -6.1% (inactive) | 17.3% (inactive) | 110 | -107% (inactive) | 132 | 1.1 | -1.84 | -0.334 | 3.56% (inactive) | -0.551 (inactive) | -3.6e-05 (inactive) | 0.00524 (inactive) | inactive | -12.9% (inactive) | 16.4% (inactive) | 18% (inactive)
19 | COc1cccc(N2CCN(c3ncnc4c3[nH]c3ccc(F)cc34)CC2C)c1 (stereo not given) | 342 | -7% (inactive) | 10.9% (inactive) | 92.8 | 11.4% (inactive) | 127 | 0.762 | 0.103 | -1.52 | -3.5% (inactive) | -0.393 (inactive) | -9.3e-05 (inactive) | 0.00384 (inactive) | inactive | 25.3% (inactive) | 2.95% (inactive) | 98.8% (active)
20 | Nc1ccc(S(=O)(=O)c2ccc(N)cc2)cc1 | 511 | -1.5% (inactive) | 0.3% (inactive) | 103 | -20.6% (inactive) | 106 | -0.829 | 0.112 | 0.308 | 16.8% (inactive) | -0.465 (inactive) | 3.3e-05 (inactive) | 0.00573 (inactive) | inactive | 8.87% (inactive) | -3.01% (inactive) | 11.3% (inactive)

Source: PubChem BioAssay
